High-throughput results deposited in PubChem BioAssay by National Center for Advancing Translational Sciences (NCATS).
CHX counter: Cycloheximide Counterscreen for Small Molecule Inhibitors of Shiga Toxin; cell reporter, cycloheximide protein synthesis inhibition counterscreen; max response, %; 300,000 tested, 12% active; in the data active means max response mostly above about 13%, no sharp cut-off; inactive means mostly below about 14%; further: read at 38.3 µM for the half of the compounds with a filed dose
Pf growth 96h: Primary qHTS for delayed death inhibitors of the malarial parasite plastid, 96 hour incubation | P. falciparum luciferase reporter growth, 96 h | Potency, µM (series often up to 28.7 µM), hits mostly inhibitors | 320,000 tested, 6.9% active | AID 504834, 2011
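Plates of compound plus infected erythrocytes (2% hematocrit, 0.05% parasitemia final) incubate 96 hours, 37 C, 5% CO2. Detection reagent added; reduced luminescence from the parasites' luciferase reporter flags inhibition.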
NS1 inh: qHTS Assay for Inhibitors of Influenza NS1 Protein Function | Potency, µM (doses to about 46.1 µM) | 270,000 tested, 0.4% active | AID 2326, 2010; calls by dose curve; further: actives are rising curves; nearly all actives have a fitted effect of over 50% in size
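A cell-based growth assay was used: compounds that relieve NS1-induced slow growth of budding yeast raise OD600. Assay medium was yeast nitrogen base with ammonium sulphate and -URA supplement, pH 6.0, with 2% galactose.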
Shiga toxin inh: A qHTS for Small Molecule Inhibitors of Shiga Toxin. Vero cells, Shiga toxin protein synthesis inhibition reporter. inhibition, % at 38.7 µM. 290,000 tested, 9.2% active. AID 2315, 2010; in the data active means inhibition mostly above about 28%, no sharp cut-off; inactive means mostly below about 43%
Pf growth 48h: Primary qHTS for delayed death inhibitors of the malarial parasite plastid, 48 hour incubation; P. falciparum luciferase growth in erythrocytes, 48 h; Potency, µM (titrated, usually from 28.7 µM), actives largely listed as inhibitors; 310,000 tested, 5.9% active; AID 504832, 2011
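Read-out is firefly luciferase luminescence from an integrated reporter in P. falciparum, so falling signal marks reduced parasite growth. Infected erythrocytes were at 2% hematocrit and 0.1% parasitemia (final) in Albumax-supplemented RPMI 1640.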
SARS PLpro yeast: qHTS of Yeast-based Assay for SARS-CoV PLP; 330,000 tested, 0.19% active; S. cerevisiae expressing SARS-CoV PLpro, growth rescue; Potency, µM (series often up to 32.9 µM), hits mostly activators; calls by dose curve; further: nearly all actives have a fitted effect of over 55% in size
Each line names hits and unclear results; the compound was inactive in the other large screens. Most compounds without a hit are left out; they make up all but 21% or so of the library. Unless noted, the call rests on the fitted dose curve; in most records, active means well fitted inhibition curve with a large enough effect; inconclusive means small, poorly fitted or top-dose-only effect, or another doubt; inactive means no such curve, though single readings can be large or run the other way.

CCCCn1c(N)c(N(CC(C)C)C(=O)c2cccc(S(=O)(=O)N(C)c3ccccc3)c2)c(=O)[nH]c1=O	Pf growth 96h inconclusive, Pf growth 48h inconclusive (no result: CHX counter, NS1 inh, Shiga toxin inh)
O=C(Nc1ccc2c(c1)CN(Cc1ccc(CO)o1)CC2)c1ccc(C(F)(F)F)cc1	CHX counter 44, Pf growth 48h inconclusive
CCOc1ccc(NC(=O)c2ccc(NC(=S)NC3CC3)cc2)cc1	Shiga toxin inh 50.6, Pf growth 48h inconclusive (no result: NS1 inh)
O=C(CNC(=O)c1ccc(F)cc1)N/N=C/c1cc(Br)ccc1OC(=O)/C=C/c1ccco1	Pf growth 96h inconclusive, Pf growth 48h 13µM
O=C(Nc1cccc(Cl)c1Cl)Nn1cnnc1	none
COc1cc(C(=O)N[C@H](C(=O)NC2CCCCCC2)C(C)C)cc(OC)c1OC	Pf growth 96h 11.7µM (no result: Pf growth 48h)
CC(CC(=O)NCc1ccc(Cl)cc1)c1ccccc1 (stereo not drawn)	Pf growth 96h inconclusive
CCN1CCN(c2ccc(Cl)cc2NC(=O)c2ccco2)CC1	Pf growth 96h inconclusive, Pf growth 48h inconclusive (no result: CHX counter, NS1 inh, Shiga toxin inh)
CCC(=O)N1CCN(c2ccc(NC(=O)c3ccc(C#N)cc3F)cc2Cl)CC1	Pf growth 96h inconclusive (no result: NS1 inh)
CCOC(=O)C1C(=O)NC(c2ccccc2)=NC1c1ccc(Br)cc1 (stereo not drawn)	none (no result: NS1 inh)
COc1ccc(CCN(C(=O)C(F)(F)F)C(C(=O)NC2CCCC2)c2cccs2)cc1OC (stereo not drawn)	Pf growth 96h 7.4µM, Pf growth 48h inconclusive
CCSc1cc(N2CCCC2)nc(-c2ccc(C)cc2)n1	Pf growth 96h inconclusive, Pf growth 48h inconclusive
CCCNC(=O)c1cc(Cl)c(NC(=O)C2=CSCCO2)cc1OC	Shiga toxin inh 19.1
CSc1ccccc1C(=O)Nc1ccc2c(c1)OCO2	CHX counter 23, Pf growth 96h inconclusive, Shiga toxin inh 26
Cc1c(C)c(C)c(CO/N=C/c2cccs2)c(C)c1C	Pf growth 96h inconclusive
O=C1C=C(c2cccc3c2oc2ccccc23)C[C@@H](c2ccc(F)cc2)C1	Pf growth 48h 2.33µM (no result: CHX counter, NS1 inh, Shiga toxin inh)
COC1C(OC(=O)/C=C/C=C/C=C/C=C/C(=O)O)CCC2(CO2)C1C1(C)OC1CC=C(C)C (stereo not drawn)	Pf growth 96h inconclusive, Pf growth 48h 0.0038µM (no result: CHX counter, NS1 inh, Shiga toxin inh, SARS PLpro yeast)
Cn1/c(=N/NC(=O)c2ccccc2F)sc2ccccc21	CHX counter 35, Shiga toxin inh 79 (no result: NS1 inh)
Cc1nc(SCC(N)=O)[nH]c(=O)c1Cc1ccc(OC(C)C)cc1	Pf growth 96h 1.7µM, Pf growth 48h inconclusive
CCc1c(C(=O)N/N=C/c2ccc(C)o2)csc1C	CHX counter 18, Pf growth 96h inconclusive, Pf growth 48h inconclusive
CN(c1ccc(C(=O)NCCSC(C)(C)C)cc1)S(C)(=O)=O	CHX counter 37.3, Shiga toxin inh 139.5 (no result: Pf growth 96h)
CC(=O)Nc1cccc(Oc2ccc([N+](=O)[O-])cc2Cl)c1	none (no result: NS1 inh)
NC1CCCCC1N=Cc1c(O)n(CCc2ccc(F)cc2)c(=O)[nH]c1=O (stereo not drawn)	Pf growth 96h 4.7µM, NS1 inh inconclusive, Pf growth 48h inconclusive
CCCCn1c(N)c(N(Cc2ccccc2OC)C(=O)c2sccc2C)c(=O)[nH]c1=O	none (no result: CHX counter, NS1 inh, Shiga toxin inh)
CC(=O)N1c2ccccc2C(=O)C1N(C)c1ccc(C)cc1 (stereo not drawn)	CHX counter 33, Shiga toxin inh 45
COc1ccc(C)cc1S(=O)(=O)N1CCN(C/C=C/c2ccccc2)CC1	Pf growth 96h inconclusive, Pf growth 48h inconclusive (no result: CHX counter, NS1 inh, Shiga toxin inh)
CC(=O)N1c2ccccc2[C@@H](C)[C@@H]1C	none (no result: CHX counter, NS1 inh, Shiga toxin inh)
Cc1ccc(S(=O)(=O)NCCC(=O)NCCOc2ccccc2)cc1	Pf growth 48h inconclusive (no result: CHX counter, NS1 inh, Shiga toxin inh)
COc1ccc(C(CNC(=O)c2ccc(NS(=O)(=O)c3ccccc3)cc2)N2CCOCC2)cc1 (stereo not drawn)	Pf growth 96h inconclusive, Pf growth 48h inconclusive (no result: CHX counter, NS1 inh, Shiga toxin inh)
Cc1cc(N2CCC(C)CC2)n2nc(C)c(-c3ccccc3)c2n1	none
Cc1onc(-c2ccccc2Cl)c1C(=O)NC1CCCCCC1	none
O=C(COc1ccc2c(c1)oc(=O)c1ccccc12)NCCCN1CCOCC1	Pf growth 96h inconclusive, Pf growth 48h inconclusive
CC1=Nc2ccccc2/C1=C/c1c(O)n(C)c(=O)[nH]c1=O	none (no result: Shiga toxin inh)
Cc1ccc(C(C(=O)NCc2ccco2)N(C(=O)CNC(=O)c2cccs2)c2c(C)cccc2C)cc1 (stereo not drawn)	none
COc1ccccc1CNC(=O)c1cc2c(=O)[nH]c3ccccc3c2n1C	Pf growth 48h inconclusive (no result: NS1 inh)
Cc1ccc(N(C(C)C(=O)N2CCCCC2)S(C)(=O)=O)cc1C (stereo not drawn)	none
COc1ccc(-n2nc(C(=O)NCC(=O)NCCC3=CCCCC3)c3ccccc3c2=O)cc1OC	Pf growth 96h 9.3µM, Pf growth 48h inconclusive
O=C(CCl)Nc1ccccc1C(=O)Nc1ccc2c(c1)OCO2	CHX counter 57, Shiga toxin inh 41
CC1Cc2ccccc2N1S(=O)(=O)c1cccc(C(=O)N2CC(=O)Nc3ccccc32)c1 (stereo not drawn)	none
CC(C)c1nnc(NC(=O)c2nc(S(=O)(=O)Cc3ccccc3F)ncc2Cl)s1	CHX counter 56, Shiga toxin inh 106
Cc1cc(N2CCN(C(=O)c3ccco3)CC2)n2ncc(-c3ccccc3)c2n1	CHX counter 31, Shiga toxin inh 64, Pf growth 48h inconclusive
CN(C(=O)C1CCN(S(=O)(=O)c2cccs2)CC1)C1CCCCC1	Pf growth 96h 1.7µM
CC(C)(C)OC(=O)NCCCCCc1cn([C@@H](CO)C(=O)NCCCCCCCCCCC(=O)N2CCN(C(=O)OC(C)(C)C)CC2)nn1	Pf growth 96h 2.94µM, Pf growth 48h 1.17µM (no result: CHX counter, NS1 inh, Shiga toxin inh)
CCOC(=O)C1=C(C)NC(SCC(=O)OC)=C(C#N)C1c1ccc(C(=O)OC)cc1 (stereo not drawn)	Pf growth 48h inconclusive
COc1ccc(CCNC(=O)c2ccc(N(C)S(=O)(=O)c3ccc(C)cc3)cc2)cc1	Pf growth 48h inconclusive (no result: NS1 inh)
O=C(COc1ccc2c(-c3ccccc3)cc(=O)oc2c1)NCCCn1ccnc1	Pf growth 48h inconclusive
O=C(Nc1ccccn1)Nc1cccs1	CHX counter 36.3, Pf growth 96h inconclusive, Shiga toxin inh 38.0 (no result: Pf growth 48h)
C=CCc1c(C)nc2c(-c3ccccc3)cnn2c1N1CCOCC1	CHX counter 58, Shiga toxin inh 84
CC(C)=Cc1c(O)nc2ccccn2c1=O	Pf growth 96h inconclusive
COC(=O)Nc1ccc(=O)n(Cc2c(Cl)cccc2Cl)c1	none
